PLCg1 inh = PLC-gamma1 (human) inhibition, primary screen; P19174; purified PLC-gamma1, fluorogenic substrate, fluorescence; inhibition, % at 12.2 µM; 370,000 tested, 0.84% active; AID 720700
MBD2 DNA inh = MBD2-methylated oligo binding inhibition. Q9UBB5. TR-FRET, MBD2 binding to methylated oligonucleotide. inhibition, % at 4.4 µM. 370,000 tested, 0.31% active; in the data active = inhibition above about 13%
PLC-beta3 inh = PLC-beta3 (human) inhibition, primary screen. Purified PLC-beta3, fluorogenic substrate, fluorescence. inhibition, % at 12.2 µM. 370,000 tested, 0.18% active; in the data active = inhibition above about 11%;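 also: 0% = median of compound wells on plate and 100% = full blocker control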
LEDGF integ inh = blocks HIV-1 LEDGF/p75-dependent DNA integration. TR-FRET IN-LEDGF/p75 DNA integration, Eu/Cy5. inhibition, % at 3.7 µM. 370,000 tested, 0.64% active;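 active = inhibition above the screen-wide mean plus 3 SD, cut at about 13% in these data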;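 also: signal is the Cy5 over europium emission ratio at 671 and 618 nm; 0% = plate median of compound wells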
UHRF1 MBD2 ctr = human UHRF1 methylated DNA binding inhibitors; Q96T88; inhibition, % at 4.4 µM; UHRF1 binding to methylated oligo, TR-FRET; 370,000 tested, 0.75% active; in the data active = inhibition above about 21%;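 also: UHRF1 SRA domain binding a hemimethylated CpG hairpin DNA probe; 0% = median of test compound wells and 100% = reference inhibitor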
Target sequence (Q96T88 whole entry, looked up, the tested form may be a part): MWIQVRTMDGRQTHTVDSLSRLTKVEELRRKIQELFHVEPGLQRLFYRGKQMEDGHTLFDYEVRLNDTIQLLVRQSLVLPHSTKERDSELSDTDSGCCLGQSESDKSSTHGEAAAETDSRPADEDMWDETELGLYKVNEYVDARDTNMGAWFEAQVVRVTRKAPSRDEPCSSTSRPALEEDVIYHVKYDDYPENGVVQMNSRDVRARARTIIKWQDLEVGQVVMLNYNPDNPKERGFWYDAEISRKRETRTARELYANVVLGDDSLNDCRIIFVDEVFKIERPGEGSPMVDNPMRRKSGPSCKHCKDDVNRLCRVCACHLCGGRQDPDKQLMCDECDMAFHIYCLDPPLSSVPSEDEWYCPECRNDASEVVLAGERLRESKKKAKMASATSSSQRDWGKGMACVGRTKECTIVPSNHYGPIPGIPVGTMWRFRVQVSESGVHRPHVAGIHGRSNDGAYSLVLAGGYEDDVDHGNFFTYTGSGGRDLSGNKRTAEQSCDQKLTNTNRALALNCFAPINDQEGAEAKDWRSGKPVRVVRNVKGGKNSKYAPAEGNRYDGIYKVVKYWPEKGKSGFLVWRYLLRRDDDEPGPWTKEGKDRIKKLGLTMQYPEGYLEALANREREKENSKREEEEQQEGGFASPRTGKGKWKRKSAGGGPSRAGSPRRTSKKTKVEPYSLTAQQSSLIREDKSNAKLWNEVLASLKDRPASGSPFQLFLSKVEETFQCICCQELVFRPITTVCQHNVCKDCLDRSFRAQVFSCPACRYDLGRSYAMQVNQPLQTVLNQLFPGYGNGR
PLCgamma1 ctr = PLC-gamma1 inhibition, counter-screen for PLC-beta3 hits; 3,300 tested, 3.1% active; AID 743258; shares compounds with PLCg1 inh; purified PLC-gamma1, fluorogenic substrate, fluorescence; inhibition, % at 12.3 µM
PLCbeta3 conf = human PLC-beta3 inhibition, confirmation | shares compounds with PLCg1 inh | purified PLC-beta3, fluorogenic substrate fluorescence | inhibition, % at 12.3 µM | 3,300 tested, 1% active | AID 743261; in the data active = inhibition above about 11%
Starred values were filed as active, the others as inactive; i = inactive; · = no result shown. A selection: hits, their analogues and other compounds. The true share with any hit is near 2.4%. Rule as the data show it, unless noted: active = inhibition above about 9.5%; inactive = the rest.

SMILES	PLCg1 inh	MBD2 DNA inh	PLC-beta3 inh	LEDGF integ inh	UHRF1 MBD2 ctr	PLCgamma1 ctr	PLCbeta3 conf
CC1CCN(N=Nc2nc3c([nH]2)c(=O)n(C)c(=O)n3C)CC1	9.9*	0.5	8.3	8.2	7.0	-1.8	3.2
Cc1nn(-c2ccccc2)c(N)c1N=Nc1cccnc1	5.7	5.9	10.9*	-5.7	-1.1	5.3	6.8
Cc1ccc(NP(=O)(c2ccc(N(C)C)cc2NC(=O)c2cccs2)N2CCOCC2)cc1 (stereo not drawn)	6.4	-5.9	14.0*	-0.3	2.0	-25.0	-26.2
Cc1ccc(SCc2ccc(C(=O)Nc3cc([N+](=O)[O-])ccc3C)cc2)cc1	11.6*	-1.1	5.9	3.0	2.7	-1.7	-1.3
COc1cc(S(=O)(=O)Nc2ccc(C)cc2)ccc1NC(=O)c1ccncc1	12.2*	-6.8	7.1	3.8	7.6	-3.9	1.1
O=C(c1c(F)cccc1F)N1CCC(Oc2cccnc2)CC1	1.0	-3.0	-1.6	1.7	1.5	·	·
Cc1cc(SCc2ccccc2)nc(=O)[nH]1	2.2	1.9	-2.4	-2.1	1.3	·	·
COc1ccccc1NC(=O)Cc1cccs1	1.4	1.4	-1.5	1.1	-0.8	·	·
CC(=O)OC[C@H]1O[C@@H](n2ccc(=O)[nH]c2=S)C(OC(C)=O)C1OC(C)=O (stereo partly drawn)	9.8*	3.3	2.2	2.2	3.3	-0.4	0.8
COc1ccc(CCN(C)C(=O)CCNC(=O)c2ccc(Br)cc2)cc1OC	11.1*	4.9	2.5	3.7	2.3	-2.7	0.6
COc1ccc(N2CCN(CCCNC(=O)CCc3cccc(Cl)c3)CC2)cc1	-1.6	0.3	2.0	1.5	1.9	·	·
COc1ccc(N2CCN(C(=O)CCCn3c(=O)[nH]c4cc(Cl)ccc4c3=O)CC2)cc1	10.7*	2.0	7.2	1.9	4.3	-11.7	-7.7
CCC(C(=O)Nc1ccccc1N1CCCC1)c1cccc(Cl)c1 (stereo not drawn)	-2.6	-1.4	-3.4	2.7	-1.1	·	·
C[C@H]1[C@@H](NC(=O)C(c2ccccc2)c2ccccc2)CC[C@@]23CCCN2C(=O)CCC[C@@H]13	-1.0	1.9	2.1	0.5	0.2	·	·
CCOc1cccc(CN2CCC(n3nccc3NC(=O)c3ccc4c(c3)OCO4)CC2)c1	10.2*	-0.6	-3.5	-3.1	0.3	0.6	3.2
COc1ccc(/C=N/N2CCN(C)CC2)cc1O	11.0*	-0.4	3.1	-0.5	1.8	5.5	0.9
CCCCn1c(C(C)NC(=O)COC)nc2ccccc21 (stereo not drawn)	10.1*	-2.4	1.2	-1.4	2.1	-3.5	-15.3
COc1ccc(S(=O)(=O)NCCCN2CCOCC2)cc1F	9.5*	2.0	-0.4	4.8	4.7	8.4	0.7
O=C(OCc1cn(Cc2cccc(F)c2)nn1)N1CCOCC1	1.6	0.9	0.7	-3.9	7.0	·	·
O=C(Cc1ccccc1)Nc1cccc(NC(=O)c2cccs2)c1	11.2*	-3.8	4.3	5.6	8.8	-3.5	-0.9
CC(=O)N1CCc2cc(S(=O)(=O)NCCC(=O)NCc3ccc(Cl)cc3)ccc21	4.2	0.8	3.5	4.5	-1.2	·	·
CCOC(=O)[C@@]12CCCC=C1N(CCc1ccc(Cl)cc1)C(=O)[C@H]2CC(=O)NCc1cccc2ccccc12	2.7	-2.5	1.6	6.2	-3.8	·	·
O=C(O)c1cc([N+](=O)[O-])ccc1N1CCCCC1	4.4	-9.6	4.2	-1.4	-3.3	·	·
CN(Cc1ccccc1Cl)C(=O)CN1C(=O)C2(OCCCO2)c2ccccc21	-0.6	1.6	0.3	0.1	-1.1	·	·
CC(=O)NS(=O)(=O)c1ccc(N=NN2CCOCC2)cc1	9.8*	2.0	11.5*	5.8	5.5	-2.4	-0.4
SMILES	PLCg1 inh	MBD2 DNA inh	PLC-beta3 inh	LEDGF integ inh	UHRF1 MBD2 ctr	PLCgamma1 ctr	PLCbeta3 conf
O=C(NCCc1cccs1)Nc1nnc([C@H]2C[C@H](O)[C@@H](CO)O2)s1	11.0*	2.2	-1.5	5.5	-0.7	-11.7	-8.1
CCOc1cc(C(=O)N2CCC(CC3CC(c4ccc(Cl)cc4)=NO3)(C(=O)NCC3CCCCC3)CC2)cc(OCC)c1OCC (stereo not drawn)	3.5	-1.9	11.4*	-1.4	-3.3	-0.7	-1.9
Cc1ccc(-n2nnc3c(=O)n(CC(=O)NCc4ccccc4)cnc32)cc1	0.5	3.0	-2.4	-1.5	1.5	·	·
COC(=O)C[C@H]1C=C[C@@H](C(C(=O)OC)C(=O)OC)CN1C(C)=O	30.6*	3.6	0.2	5.6	4.4	5.8	1.4
CC(C)[C@H](NS(=O)(=O)c1ccc(F)cc1F)C(=O)N1CCC[C@H]1C(=O)NCCc1ccccc1Cl	3.2	2.0	-1.0	-4.5	-1.0	·	·
O=Cc1cn(-c2ccccc2)nc1-c1ccccc1	-0.8	4.8	-4.6	2.0	-1.9	·	·
CCCCNC(=O)NC(C(=O)OC)C12CC3CC(CC(C3)C1)C2 (stereo not drawn)	12.8*	-2.6	3.8	-0.2	5.4	-2.3	2.6
O=C(Nc1ccc(Cl)cc1)C1CCCN1S(=O)(=O)c1cccc2cccnc12 (stereo not drawn)	2.0	-0.4	0.3	1.3	1.2	·	·
CC(C)OC(=O)CSc1nc2c(c(C3CC=CCC3)c1C#N)CCC2 (stereo not drawn)	9.6*	-5.0	3.6	2.7	-0.1	-6.8	-5.5
COc1ccc(S(=O)(=O)N2CCOCC2)cc1C(=O)NC1CCCCCC1	12.2*	2.9	2.1	3.6	1.5	-5.3	0.4
C/C(=N\Nc1ccc(S(=O)(=O)N2CCOCC2)cc1[N+](=O)[O-])C(C)C	10.2*	2.1	-0.8	-3.1	-0.6	-1.1	-1.6
COc1ccc(CNC(=O)[C@H](C)NC(=O)C2CC(=O)N(c3ccc(OC)cc3)C2)cc1 (stereo partly drawn)	-2.5	-5.4	-0.7	-1.0	-1.2	·	·
CC(c1ccc(NC(=O)OC(C)(C)C)cc1)c1cn(C)c2ccccc12 (stereo not drawn)	-4.8	-8.2	-2.9	-1.6	1.0	·	·
Cc1nn(CC(=O)O)c(C)c1C	2.8	-1.5	1.3	-0.1	-1.3	·	·
c1ccc2c(c1)N=C(N1CCN(Cc3ccc4c(c3)OCO4)CC1)c1ccccc1S2	1.1	1.3	1.6	-3.6	0.5	·	·
CN1CCCC(CC2Oc3ccccc3Sc3ccccc32)C1 (stereo not drawn)	-0.8	5.7	3.0	5.2	12.2	·	·
COc1cc(Cl)c(C)cc1NC(=O)CN(C)Cc1cccc(OC)c1OC	10.2*	-9.4	-8.1	7.9	-1.8	-6.5	-4.8
COC(=O)CCC(NC(=O)c1cc(-c2ccc3c(c2)OCCO3)oc1C)C(=O)OC (stereo not drawn)	-7.0	0.8	-7.2	1.5	-0.5	·	·
Cc1ccc(C(C#N)c2ccc(Cl)nn2)cc1 (stereo not drawn)	-0.5	3.1	5.5	2.3	-1.0	·	·

Source: PubChem (The Scripps Research Institute Molecular Screening Center)
